Assay outcomes (PubChem BioAssay)
C diff growth = C. difficile growth inhibitors, primary screen, HTS. Clostridium difficile clinical isolate growth, OD600, 24 h; stronger effect = lower value. growth activity, negative = inhibition, % at 16 µg/mL (by protocol). 0.25% of 86,000 active. AID 1259249, 2017;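 active = mean growth activity at or below -80% and every replicate also at or below -80%; inconclusive = mean at or below -80% but some replicate above -80%; inactive = mean growth activity above -80%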;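 also: 0% = DMSO wells and -100% = levofloxacin 16 µg/mL wells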
Pf Dd2 inh = P. falciparum Dd2 growth inhibitors, primary screen, SYBR Green fluorescence, single dose replicates | 2.3% of 94,000 active | activity change, % at 10 µM | 72 h; stronger effect = lower value; in the data active = activity change below about -80%; inconclusive = no clear call, values can overlap the other calls
T cruzi growth-1 = T. cruzi intracellular proliferation inhibitors, primary screen, cell-based, beta-gal Tulahuen parasites, NIH3T3 host, luminescence. T. cruzi beta-gal in NIH3T3, GalScreen luminescence, 90 h. inhibition, % at 8.34 µM. 5.9% of 77,000 active. AID 624255, 2012;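 active = mean inhibition above about 93%, with at least 55% of replicates each passing it, limit read from the data, passing the limit was not always enough; inconclusive = only one of those two conditions holds; inactive = neither condition holds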
T cruzi growth-2 = T. cruzi intracellular proliferation inhibitors, confirmation, cell-based, NIH3T3 host, beta-gal parasite, luminescence, cherry-pick; shares compounds with T cruzi growth-1; T. cruzi beta-gal in NIH3T3, GalScreen luminescence, 90 h; inhibition, % at 8.35 µM; 72% of 5,600 active;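 active = mean replicate inhibition above about 95% and at least 55% of replicates individually reaching it, limit read from the data; inconclusive = only one of the two criteria is met; inactive = neither criterion is met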
T cruzi growth-3 = inhibitors of intracellular T. cruzi replication, confirmation, NIH3T3 host cells, beta-gal parasites, cherry-pick, set 2; T. cruzi beta-gal in NIH3T3, GalScreen luminescence, 90 h; 21% of 5,600 active; shares compounds with T cruzi growth-1; inhibition, % at 2.09 µM;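 active = mean inhibition above about 95%, with at least 55% of replicates also reaching it, limit read from the data; inconclusive = meets just one of the two conditions; inactive = meets neither condition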;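 also: plate controls were neutral control median for no effect and positive control median for full effect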
NIH3T3 tox = cytotoxicity in mouse NIH/3T3 fibroblasts, confirmation, cytotoxicity control for T. cruzi proliferation inhibitor project, cell-based, cherry-pick, single point; shares compounds with T cruzi growth-1; NIH/3T3 viability, CellTiter-Glo ATP luminescence, 90 h; cytotoxicity (signal decrease), % at 8.35 µM; 14% of 5,600 active;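 active = mean signal decrease across replicates above about 35% based on untreated-well scatter, with enough replicates individually passing, limit read from the data; inconclusive = no rule stated though some were filed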;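 also: 0% = median of neutral control wells and 100% = median of positive control wells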
NIH3T3 tox 2 = NIH/3T3 fibroblast cytotoxicity, confirmation, cytotoxicity control, cell-based, cherry-pick, single point, set 2; shares compounds with T cruzi growth-1; NIH/3T3 viability, CellTiter-Glo ATP luminescence, 90 h; inhibition, % at 24.9 µM; 56% of 5,600 active; AID 651744, 2012;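 active = mean loss of cell viability signal at or above a set limit, and enough replicates individually reaching it; inconclusive = meets only the mean limit or only the replicate share; inactive = meets neither condition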;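 also: 0% = median of neutral control wells and 100% = median of positive control wells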
* = called active by the depositor; u = inconclusive; x = no result shown. Sampled rows, rich in hits. Any-hit rate of the full collection: about 6.7%.

SMILES	C diff growth	Pf Dd2 inh	T cruzi growth-1	T cruzi growth-2	T cruzi growth-3	NIH3T3 tox	NIH3T3 tox 2
COC(=O)C[C@@H]1CC[C@H](NS(=O)(=O)c2ccc(OC)cc2)[C@@H](CO)O1	x	14	-32	x	x	x	x
Cc1ccc(-c2ccc3c(c2)O[C@@H](CN(C)Cc2ccc(F)cc2)[C@@H](C)CN([C@@H](C)CO)S3(=O)=O)cc1	4	-31	91	x	x	x	x
C[C@H]1CCCCO[C@@H](CN(C)S(=O)(=O)c2ccc(F)cc2)[C@@H](C)CN([C@@H](C)CO)C(=O)c2cc(NC(=O)NC3CCCCC3)ccc2O1	1	-60	69	x	x	x	x
N#C[C@@H]1[C@@H](c2ccc(-c3cccc(F)c3)cc2)[C@@H](CO)N1C(=O)NC1CCCC1	-1	-20	91	x	x	x	x
CO[C@H](CN(C)C(=O)Nc1ccc(Cl)cc1)[C@H](C)CN(Cc1ccccc1Cl)[C@@H](C)CO	x	-51	114*	103*	99*	42*	49*
COCC(=O)N(C)C[C@@H]1Oc2cc(C#CC3CCCC3)ccc2S(=O)(=O)N([C@H](C)CO)C[C@H]1C	x	-25	18	x	x	x	x
CN1C(=O)c2cc(NC(=O)c3ccc(Cl)cc3)ccc2OC[C@H]2O[C@H](CC(=O)NCc3cccc(F)c3)CC[C@H]21	11	-16	101*	67	47	1	14
CC(C)CC#Cc1ccc2c(c1)O[C@H](CN(C)CC1CC1)[C@H](C)CN([C@H](C)CO)S2(=O)=O	17	-46	105*	108*	63	13	106*
O=C(C1CCCC1)N1CCCCN2[C@@H](CO)[C@@H](c3ccc(-c4cccc(F)c4)cc3)[C@@H]2C1	21	-35	78	x	x	x	x
C[C@H]1CN([C@@H](C)CO)S(=O)(=O)c2ccc(Br)cc2O[C@@H]1CN(C)S(=O)(=O)c1ccccc1	7	27	x	x	x	x	x
O=C(Nc1cccc(F)c1)N1CCCCN2[C@H](C1)[C@H](c1ccc(C#Cc3ccccc3)cc1)[C@@H]2CO	-2	-23	100*	101*	u	15	38*
O=C(C[C@@H]1CC[C@@H]2[C@H](COC[C@H](O)CN2C(=O)Nc2ccc(Cl)cc2)O1)NCCc1ccncc1	57	18	99*	99*	80	10	-3
CN1c2ccc(-c3ccccc3F)cc2[C@H]2[C@H](CCN2C(=O)Cc2ccccn2)[C@@H]1CO	-10	-16	88	x	x	x	x
COCC(=O)N1CCCCN2[C@H](C1)[C@H](c1ccc(C#Cc3ccc(OC)cc3)cc1)[C@@H]2CO	2	-33	105*	95*	36	20	89*
Cc1cccc(-c2ccc([C@H]3[C@H]4CN(C(=O)NC5CCCCC5)CC(=O)N4[C@H]3CO)cc2)c1	1	26	x	x	x	x	x
C[C@H](CO)N1C[C@H](C)[C@H](CN(C)Cc2cccc(C(F)(F)F)c2)Oc2ncc(C#Cc3ccccc3)cc2C1=O	x	-42	99*	102*	86	8	31*
CCCN(C)C[C@@H]1Oc2cc(-c3ccc(C#N)cc3)ccc2S(=O)(=O)N([C@H](C)CO)C[C@@H]1C	0	-16	x	x	x	x	x
Cc1noc(C)c1NC(=O)Nc1cccc2c1O[C@H](CN(C)S(=O)(=O)c1ccccc1)[C@H](C)CN([C@@H](C)CO)C2=O	x	4	12	x	x	x	x
C[C@H]1CN([C@@H](C)CO)C(=O)c2cc(/C=C/c3ccccc3)cnc2O[C@@H]1CN(C)C(=O)C1CC1	x	-36	56	x	x	x	x
CNC[C@@H]1OCCCC[C@H](C)Oc2ccc(NC(=O)NC3CCCCC3)cc2C(=O)N([C@@H](C)CO)C[C@H]1C	-6	31	20	x	x	x	x
Cc1ccc(S(=O)(=O)Nc2ccc3c(c2)C(=O)N([C@@H](C)CO)C[C@H](C)[C@@H](CN(C)C(=O)Cc2ccccc2)OCCCC[C@@H](C)O3)cc1	x	-74	u	106*	64	-28	-4
CN1C(=O)c2cc(NC(=O)c3ccc(Cl)cc3)ccc2OC[C@@H]2O[C@@H](CC(=O)NCc3cccc(F)c3)CC[C@@H]21	4	1	103*	103*	34	32	61*
COCC(=O)N1CCC2(CC1)CN(Cc1cc(F)ccc1F)[C@@H](CO)c1c2c2ccc(OC)cc2n1C	2	-68	x	x	x	x	x
C[C@@H]1CN([C@H](C)CO)C(=O)c2c(c3ccccc3n2C)-c2ccccc2CO[C@@H]1CN(C)S(=O)(=O)c1ccccc1	x	-9	26	x	x	x	x
CCCN(C)C[C@@H]1Oc2cc(C#Cc3ccc(OC)cc3)ccc2S(=O)(=O)N([C@@H](C)CO)C[C@@H]1C	6	-85*	u	110*	86	43*	104*
SMILES	C diff growth	Pf Dd2 inh	T cruzi growth-1	T cruzi growth-2	T cruzi growth-3	NIH3T3 tox	NIH3T3 tox 2
C[C@@H]1CCCCO[C@@H](CN(C)C(=O)C2CCCCC2)[C@H](C)CN([C@H](C)CO)C(=O)c2cc(N(C)C)ccc2O1	-5	8	u	3	-6	-9	-4
CC(C)(O)C#Cc1ccc([C@@H]2[C@@H](CO)N3CCCCN(C(=O)c4ccc(F)cc4)C[C@H]23)cc1	1	-8	44	x	x	x	x
O=C(C1CCC1)N1CC2(C1)[C@H](c1ccccc1)[C@H](CO)N2Cc1cncnc1	-3	7	x	x	x	x	x
C[C@@H]1CN([C@@H](C)CO)C(=O)c2cccc(NC(=O)c3ccncc3)c2O[C@@H]1CN(C)Cc1ccc(Cl)c(Cl)c1	3	-18	97*	100*	84	-11	6
CC(C)CC#Cc1cnc2c(c1)C(=O)N([C@H](C)CO)C[C@@H](C)[C@@H](CN(C)S(C)(=O)=O)O2	-2	10	39	x	x	x	x
COc1ccc(C#Cc2ccc([C@H]3[C@H]4CN(C(=O)Nc5ccccc5)CCCCN4[C@H]3CO)cc2)cc1	-2	-77	119*	108*	56	19	22
COc1ccccc1C#Cc1ccc([C@@H]2[C@H]3CN(S(C)(=O)=O)CCCCN3[C@H]2CO)cc1	-3	-4	94	x	x	x	x
CC(C)NC(=O)Nc1ccc2c(c1)CC(=O)N([C@@H](C)CO)C[C@@H](C)[C@H](CN(C)Cc1ccc(Oc3ccccc3)cc1)O2	-12	u	101*	107*	42	30	104*
